# According to PubChem BioAssay (EPA / NIEHS):
# Records with an inconclusive call do not appear. Active and inactive are the calls of the source. The calls were made as follows: active = hit-call score of the fitted dose curve at least 0.9, where 1 is the maximum; inconclusive = response in the unintended direction; inactive = score below 0.9.
# Tests used:
# [1] = target: human Dual Specificity Protein Phosphatase 3 (DUSP3), DUSP3 (gene 1845) (UniProt P51452); experiment: NVS_ENZ_hDUSP3: NovaScreen (NVS) Enzymatic Assay for human Dual Specificity Protein Phosphatase 3 (DUSP3) (AID 2283152);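 also: phosphatase activity of recombinant human DUSP3 on a fluorogenic substrate without cells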
# human Dual Specificity Protein Phosphatase 3 (DUSP3), DUSP3 (gene 1845), sequence (P51452 whole entry, looked up): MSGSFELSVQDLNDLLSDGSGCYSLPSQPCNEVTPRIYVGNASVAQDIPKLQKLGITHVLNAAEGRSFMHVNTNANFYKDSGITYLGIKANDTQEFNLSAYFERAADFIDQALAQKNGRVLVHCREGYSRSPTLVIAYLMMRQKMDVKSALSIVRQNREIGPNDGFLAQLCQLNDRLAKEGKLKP
# Procedure, shortened: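 Cell-free assay with recombinant human DUSP3 and fluorogenic substrate, read by fluorescence intensity. Primary screen ran duplicate at 25 uM; actives followed up in concentration series; loss of signal versus DMSO scored.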
# [2] = target: human Elastase, ELANE (gene 1991) (UniProt P08246); experiment: NVS_ENZ_hElastase: NovaScreen (NVS) Enzymatic Assay for human Elastase (AID 2283153)
# human Elastase, ELANE (gene 1991), sequence (P08246 whole entry, looked up): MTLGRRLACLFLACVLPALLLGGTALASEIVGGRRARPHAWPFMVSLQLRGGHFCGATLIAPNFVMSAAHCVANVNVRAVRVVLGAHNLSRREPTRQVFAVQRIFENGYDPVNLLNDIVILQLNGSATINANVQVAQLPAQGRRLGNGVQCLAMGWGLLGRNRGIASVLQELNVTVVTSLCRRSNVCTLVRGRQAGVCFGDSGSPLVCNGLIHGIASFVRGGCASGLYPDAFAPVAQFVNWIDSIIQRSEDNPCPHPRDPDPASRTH
# Procedure, shortened: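 Cell-free elastase from human neutrophils, 1.5 h after dosing, activity read by absorbance. Primary screen in duplicate at 25 uM; hits (e.g., 30% inhibition) rerun in singleton concentration-response up to 50 uM, fitted versus DMSO.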
# [3] = target: Glycogen synthase kinase-3 beta (Homo sapiens) (UniProt P49841); experiment: NVS_ENZ_hGSK3b: NovaScreen (NVS) Enzymatic Assay for human Glycogen Synthase Kinase-3 beta (GSK3b) (AID 2283165)
# Glycogen synthase kinase-3 beta (Homo sapiens), sequence (P49841 whole entry, looked up): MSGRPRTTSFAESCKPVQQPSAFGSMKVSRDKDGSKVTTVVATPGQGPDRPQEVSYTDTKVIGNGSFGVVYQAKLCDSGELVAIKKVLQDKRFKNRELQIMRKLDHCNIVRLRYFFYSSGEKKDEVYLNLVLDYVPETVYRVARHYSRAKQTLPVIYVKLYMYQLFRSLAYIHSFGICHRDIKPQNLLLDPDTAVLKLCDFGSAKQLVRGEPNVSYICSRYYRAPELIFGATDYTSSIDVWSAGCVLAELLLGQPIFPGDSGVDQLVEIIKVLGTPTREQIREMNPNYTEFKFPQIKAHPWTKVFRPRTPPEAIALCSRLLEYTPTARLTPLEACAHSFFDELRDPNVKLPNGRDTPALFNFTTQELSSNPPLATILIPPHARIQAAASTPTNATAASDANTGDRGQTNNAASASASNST
# Procedure, shortened: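 Recombinant enzyme with specific fluorescent substrate, 1 h, product separated by electrophoretic mobility shift. Primary duplicate screen at 25 uM; actives (e.g. 30% inhibition) followed in singleton concentration-response to 50 uM. Signal loss fitted versus DMSO.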
# [4] = target: human Ephrin type-A Receptor 1 (EphA1), EPHA1 (gene 2041) (UniProt P21709); experiment: NVS_ENZ_hEphA1: NovaScreen (NVS) Enzymatic Assay for human Ephrin type-A Receptor 1 (EphA1) (AID 2283158);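 also: activity is signal loss versus DMSO meaning EphA1 kinase inhibition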
# human Ephrin type-A Receptor 1 (EphA1), EPHA1 (gene 2041), sequence (P21709 whole entry, looked up): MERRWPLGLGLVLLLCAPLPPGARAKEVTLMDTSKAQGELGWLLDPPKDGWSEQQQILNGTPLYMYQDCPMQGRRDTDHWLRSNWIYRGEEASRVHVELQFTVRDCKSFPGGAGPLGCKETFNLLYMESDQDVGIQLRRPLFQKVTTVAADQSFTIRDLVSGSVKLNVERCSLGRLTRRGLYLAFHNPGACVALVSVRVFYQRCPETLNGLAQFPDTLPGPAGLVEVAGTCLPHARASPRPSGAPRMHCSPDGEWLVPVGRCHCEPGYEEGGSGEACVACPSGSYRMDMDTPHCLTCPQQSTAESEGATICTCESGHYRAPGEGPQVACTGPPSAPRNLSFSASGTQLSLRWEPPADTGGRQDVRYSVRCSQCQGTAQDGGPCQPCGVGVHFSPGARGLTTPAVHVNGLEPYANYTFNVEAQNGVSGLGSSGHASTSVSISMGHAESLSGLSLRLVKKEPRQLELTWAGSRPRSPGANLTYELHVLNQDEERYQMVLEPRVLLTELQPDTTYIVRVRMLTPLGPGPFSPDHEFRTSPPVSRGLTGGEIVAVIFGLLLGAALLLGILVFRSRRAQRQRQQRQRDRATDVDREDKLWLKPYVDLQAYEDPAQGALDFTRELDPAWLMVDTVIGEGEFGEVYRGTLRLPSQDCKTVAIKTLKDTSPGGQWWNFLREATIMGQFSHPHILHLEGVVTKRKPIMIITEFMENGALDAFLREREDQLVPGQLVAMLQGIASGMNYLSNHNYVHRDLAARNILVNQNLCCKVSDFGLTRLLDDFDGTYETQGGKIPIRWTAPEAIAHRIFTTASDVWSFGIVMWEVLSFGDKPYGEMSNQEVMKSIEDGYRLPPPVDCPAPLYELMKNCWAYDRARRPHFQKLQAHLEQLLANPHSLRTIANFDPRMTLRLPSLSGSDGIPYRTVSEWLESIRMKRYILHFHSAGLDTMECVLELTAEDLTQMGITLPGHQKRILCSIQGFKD
# Procedure, shortened: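 Here the EphA1 protein is recombinant and the substrate fluorescent, with electrophoretic separation before fluorescence detection at 1 hour. Signal loss against DMSO defines activity; plate controls included; follow-up concentration series reach 50 uM.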
# [5] = target: Histone deacetylase 3 (Homo sapiens) (UniProt O15379); experiment: NVS_ENZ_hHDAC3: NovaScreen (NVS) Enzymatic Assay for human Histone Deacetylase 3 (HDAC3) (AID 2283163)
# Histone deacetylase 3 (Homo sapiens), sequence (O15379 whole entry, looked up): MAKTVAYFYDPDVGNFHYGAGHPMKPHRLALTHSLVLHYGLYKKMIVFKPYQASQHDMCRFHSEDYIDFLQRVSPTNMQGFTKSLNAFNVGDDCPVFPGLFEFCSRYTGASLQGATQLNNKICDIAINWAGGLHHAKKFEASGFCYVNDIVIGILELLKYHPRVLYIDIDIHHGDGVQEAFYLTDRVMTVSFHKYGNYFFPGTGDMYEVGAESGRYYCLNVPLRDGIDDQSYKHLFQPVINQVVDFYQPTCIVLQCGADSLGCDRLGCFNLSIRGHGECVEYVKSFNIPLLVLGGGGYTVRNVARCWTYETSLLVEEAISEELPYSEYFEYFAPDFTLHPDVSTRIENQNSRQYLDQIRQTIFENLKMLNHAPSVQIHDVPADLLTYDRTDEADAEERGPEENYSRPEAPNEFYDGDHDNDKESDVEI
# Procedure, shortened: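 Recombinant human HDAC3 with fluorescent substrate, 1 h after dosing; product separated from substrate by electrophoretic mobility shift and read by fluorescence. Primary screen at 25 uM in duplicate; actives (e.g. ≥30% inhibition) retested in concentration-response up to 50 uM.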
# [6] = target: human Janus Kinase 2 (Jak2), JAK2 (gene 3717) (UniProt O60674); experiment: NVS_ENZ_hJak2: NovaScreen (NVS) Enzymatic Assay for human Janus Kinase 2 (Jak2) (AID 2283169)
# human Janus Kinase 2 (Jak2), JAK2 (gene 3717), sequence (O60674 whole entry, looked up): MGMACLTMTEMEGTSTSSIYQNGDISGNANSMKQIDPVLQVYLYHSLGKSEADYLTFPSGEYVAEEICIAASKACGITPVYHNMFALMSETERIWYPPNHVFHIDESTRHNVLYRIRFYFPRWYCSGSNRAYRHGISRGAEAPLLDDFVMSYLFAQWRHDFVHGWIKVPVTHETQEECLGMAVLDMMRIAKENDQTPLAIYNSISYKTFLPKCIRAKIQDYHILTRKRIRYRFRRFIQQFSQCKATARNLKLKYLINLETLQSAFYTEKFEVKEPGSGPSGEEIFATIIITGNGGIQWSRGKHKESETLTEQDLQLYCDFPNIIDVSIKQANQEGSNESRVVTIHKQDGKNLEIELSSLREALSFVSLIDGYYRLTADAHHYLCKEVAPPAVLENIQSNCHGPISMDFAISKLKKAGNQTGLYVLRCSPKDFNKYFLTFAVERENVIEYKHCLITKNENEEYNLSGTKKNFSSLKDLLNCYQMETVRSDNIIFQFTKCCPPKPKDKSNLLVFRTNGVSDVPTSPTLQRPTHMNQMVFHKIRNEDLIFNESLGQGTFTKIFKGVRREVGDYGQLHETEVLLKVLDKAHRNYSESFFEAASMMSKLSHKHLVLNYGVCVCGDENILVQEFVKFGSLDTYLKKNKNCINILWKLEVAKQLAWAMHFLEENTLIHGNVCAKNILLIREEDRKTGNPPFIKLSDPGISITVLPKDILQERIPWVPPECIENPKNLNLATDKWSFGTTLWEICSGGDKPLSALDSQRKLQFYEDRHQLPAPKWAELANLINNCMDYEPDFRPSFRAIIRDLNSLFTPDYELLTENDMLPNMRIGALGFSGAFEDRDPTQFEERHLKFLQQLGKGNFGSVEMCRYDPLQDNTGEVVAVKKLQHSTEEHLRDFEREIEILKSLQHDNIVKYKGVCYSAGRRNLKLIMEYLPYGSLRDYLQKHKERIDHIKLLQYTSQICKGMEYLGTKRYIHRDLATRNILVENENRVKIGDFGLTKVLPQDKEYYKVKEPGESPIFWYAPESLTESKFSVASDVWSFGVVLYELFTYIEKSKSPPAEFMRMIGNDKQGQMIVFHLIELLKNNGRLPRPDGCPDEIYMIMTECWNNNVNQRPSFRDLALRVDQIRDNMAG
# Description: NVS_ENZ_hJak2 is a biochemical, single-readout assay that uses extracted gene-proteins in a cell-free assay. Measurements were taken 1 hour after chemical dosing in a 384-well plate.NVS_ENZ_hJak2 is one of one assay component(s) measured or calculated from the NVS_ENZ_hJak2 assay. It is designed to make measurements of enzyme activity, a form of enzyme reporter, as detected with fluorescence intensity signals by Fluorescence and electrophoretic mobility shift technology.Data from the assay component NVS_ENZ_hJak2 was analyzed into 1 assay endpoint. This assay endpoint, NVS_ENZ_hJak2, was analyzed in the positive analysis fitting direction relative to DMSO as the negative control and baseline of activity. Using a type of enzyme reporter, loss-of-signal activity can be used to understand changes in the enzymatic activity as they relate to the gene JAK2. Furthermore, this assay endpoint can be referred to as a primary readout, because this assay has produced multiple assay endpoints where this one serves a enzymatic activity function. To generalize the intended target to other relatable targets, this assay endpoint is annotated to the kinase intended target family, where the subfamily is non-receptor tyrosine kinase.
# Binding assays used specific radioligands (tritiated, iodinated) with non-radioactive competitive displacement ligands in agonist or antagonist protocols (as indicated) and various reference compounds and inhibitors to titrate specific binding to receptors and transporters. Most enzyme assays (CYPs, kinases, phosphatases, proteases, HDACs) used recombinant protein and specific substrates (fluorescence mostly, some colorimetric and radioactive) and inhibitors, followed by a biochemical separation of substrate and product. All assays for the biochemical HTS were initially run in duplicate at a single concentration (10 uM for CYP450 assays and 25 uM for all others). Assay-chemical combinations meeting a pre-defined threshold (e.g., 30% inhibition and other criteria defined below) were then run in singleton concentration-response format with maximum concentration of 20 uM for CYPs and 50 uM for all others. Each assay was run with positive and negative controls, and concurrent controls on every plate. The follow-up (secondary) screen tested active chemical-pairs in concentration series, as well as a few additional assays not tested in the primary screen, some selected negative inactives, and several cases re-run in the concentration series for confirmatory purposes.
# [7] = target: human c-Jun N-terminal Kinases (JNK2), MAPK9 (gene 5601) (UniProt P45984); experiment: NVS_ENZ_hJNK2: NovaScreen (NVS) Enzymatic Assay for human c-Jun N-terminal Kinases (JNK2) (AID 2283171)
# human c-Jun N-terminal Kinases (JNK2), MAPK9 (gene 5601), sequence (P45984 whole entry, looked up): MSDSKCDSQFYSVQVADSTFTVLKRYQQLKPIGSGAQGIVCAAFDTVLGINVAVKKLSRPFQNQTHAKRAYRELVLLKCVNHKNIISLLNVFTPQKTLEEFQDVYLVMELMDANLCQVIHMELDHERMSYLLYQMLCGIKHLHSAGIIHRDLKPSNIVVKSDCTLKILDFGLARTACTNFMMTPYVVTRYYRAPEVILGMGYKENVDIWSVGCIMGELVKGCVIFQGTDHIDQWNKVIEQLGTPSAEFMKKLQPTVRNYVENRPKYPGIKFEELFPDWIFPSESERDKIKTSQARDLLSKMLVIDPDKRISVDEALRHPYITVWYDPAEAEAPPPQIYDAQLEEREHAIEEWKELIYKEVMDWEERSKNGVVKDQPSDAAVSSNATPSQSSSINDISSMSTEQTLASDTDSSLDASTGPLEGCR
# Procedure, shortened: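 Cell-free recombinant human JNK2 activity assay; fluorescent substrate and product separated by electrophoretic mobility shift, read 1 h after dosing. Primary duplicate screen at 25 uM; actives run in concentration-response up to 50 uM, relative to DMSO.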
# [8] = target: human LYN Proto-Oncogene, Src family Tyrosine Kinase (LynA), LYN (gene 4067) (UniProt P07948); experiment: NVS_ENZ_hLynA: NovaScreen (NVS) Enzymatic Assay for human LYN Proto-Oncogene, Src family Tyrosine Kinase (LynA) (AID 2283173)
# human LYN Proto-Oncogene, Src family Tyrosine Kinase (LynA), LYN (gene 4067), sequence (P07948 whole entry, looked up): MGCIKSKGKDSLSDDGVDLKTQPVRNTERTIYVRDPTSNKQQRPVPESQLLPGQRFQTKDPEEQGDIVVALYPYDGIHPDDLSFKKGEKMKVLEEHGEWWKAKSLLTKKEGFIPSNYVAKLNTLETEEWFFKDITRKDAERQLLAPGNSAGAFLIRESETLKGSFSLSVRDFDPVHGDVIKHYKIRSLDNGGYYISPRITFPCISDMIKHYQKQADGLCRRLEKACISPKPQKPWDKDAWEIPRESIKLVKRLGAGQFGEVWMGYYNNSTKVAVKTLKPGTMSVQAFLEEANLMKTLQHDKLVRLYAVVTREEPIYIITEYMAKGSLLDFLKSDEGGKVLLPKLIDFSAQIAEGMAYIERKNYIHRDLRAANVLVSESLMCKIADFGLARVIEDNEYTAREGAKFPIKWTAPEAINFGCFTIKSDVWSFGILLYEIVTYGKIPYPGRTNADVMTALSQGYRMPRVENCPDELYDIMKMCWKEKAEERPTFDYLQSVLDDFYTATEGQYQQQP
# Procedure, shortened: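 Recombinant kinase with fluorescent substrate; product separated from substrate by electrophoretic mobility shift and read 1 h after dosing. Duplicate screen at 25 uM, then concentration-response up to 50 uM; activity scored as signal loss against DMSO.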
smiles,measurement,setting,value
O=C(OC[C@H]1O[C@@H](OC(=O)c2cc(O)c(O)c(OC(=O)c3cc(O)c(O)c(O)c3)c2)[C@H](OC(=O)c2cc(O)c(O)c(OC(=O)c3cc(O)c(O)c(O)c3)c2)[C@@H](OC(=O)c2cc(O)c(O)c(OC(=O)c3cc(O)c(O)c(O)c3)c2)[C@@H]1OC(=O)c1cc(O)c(O)c(OC(=O)c2cc(O)c(O)c(O)c2)c1)c1cc(O)c(O)c(OC(=O)c2cc(O)c(O)c(O)c2)c1,AC50,[1],3.95 µM (active)
same,AC50,[2],0.0537 µM (active)
same,AC50,[3],0.000698 µM (active)
CC/C(=C\C(=N/O)C(N)=O)C(C)[N+](=O)[O-] (centres undefined),outcome,[4],inactive
O=C1OC(=O)C2C3C=CC(C3)C12 (centres undefined),outcome,[3],inactive
CCOc1cccc(-n2cc(C(=O)N3CCN(c4cc(C(=O)O)c5ccccc5c4)CC3)nc2-c2ccc(C)cc2)c1,AC50,[2],6.63 µM (active)
CN(C)c1ccc(N=NS(=O)(=O)O)cc1,outcome,[4],inactive
same,outcome,[3],inactive
COCCOc1cc2cc(C(=O)NC3CCN(C(C)C)CC3)n(CC(=O)Nc3ccc(Cl)cn3)c2cn1,outcome,[5],inactive
same,outcome,[3],inactive
O=P(OC(CCl)CCl)(OC(CCl)CCl)OC(CCl)CCl,outcome,[3],inactive
CCc1cc(SCc2sc(-c3ccc(C(F)(F)F)cc3)nc2CN2CCN(c3ccc(OC)cc3)CC2)ccc1OCC(=O)O,AC50,[2],2.7 µM (active)
same,outcome,[3],inactive
COc1ccc(/C=C/S(=O)(=O)NC(=O)c2ccc(C)cc2Cl)cc1,outcome,[4],inactive
O=C(O)c1cc(N=Nc2ccc(S(=O)(=O)Nc3ccccn3)cc2)ccc1O,AC50,[1],14 µM (active)
same,outcome,[4],inactive
same,outcome,[3],inactive
same,outcome,[6],inactive
same,outcome,[7],inactive
CNS(=O)(=O)c1cc(C(=O)N2CCC(CCN3C4CCC3CC(n3c(C)nc5ccccc53)C4)(c3cccc(F)c3)CC2)c(Cl)cc1F (centres undefined),AC50,[2],8.03 µM (active)
same,outcome,[4],inactive
same,outcome,[3],inactive
same,AC50,[6],10.2 µM (active)
same,outcome,[8],inactive
